# Shown are actives, neighbours in structure and some others; about 10% of the full set was active somewhere.
# PNC inhibitor: High Content Assay for Compounds that inhibit the Assembly of the Perinucleolar Compartment; AID 2417, 2010; activity change (PNC), negative = inhibition, % at 10 µM; PC3M PTB-GFP, PNC prevalence imaging, 16 h; active compounds read low; 3.1% of 140,000 active;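 active means readout at or below -70, meaning at least 70% loss of cells showing the perinucleolar compartment, a nuclear body marking cancer cells; inconclusive means readout between -30 and a set limit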;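 further: plate controls were DMSO wells for no effect and camptothecin positive control wells for full effect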
#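 Compounds are pinned in duplicate onto adhered PC3M cells stably expressing GFP-tagged PTB and incubated 16 h at 37 C. Cells are then fixed, nuclei stained with Hoechst, and PNC-positive cells counted.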
# KinaseGlo FLuc: Counterscreen for Luciferase (Kinase-Glo TM) Inhibition; Luciferin 4-monooxygenase (Photuris pensylvanica), Q27757; Kinase-Glo luciferase, ATP luminescence, 8 min; Potency, µM (highest dose often 38.3 µM), for the others: at the highest dose activity change, negative = inhibition, hits mostly inhibitors; 0.28% of 200,000 active; AID 1379, 2008; active means well fitted inhibition curve with a large enough effect; inconclusive means small, poorly fitted or top-dose-only effect; further: potency means the concentration at half of the fitted maximal effect; nearly all actives have a fitted effect of over 60% in size
#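 Light output from Kinase-Glo luciferase with luciferin and 10 uM ATP in 50 mM imidazole pH 7.2, KCl, MgCl2, Tween 20, BSA; compound pin-delivered, 8-min ambient incubation, then luminescence read.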
# Lamin A splicing: qHTS Assay for Modulators of Lamin A Splicing; Potency, µM (series often up to 46.1 µM), without a hit: at the top dose ratio change, negative = inhibition, actives largely listed as inhibitors; AID 1487, 2009; HeLa LMNA splicing GFP/RFP minigene ratio, 48 h; 0.01% of 200,000 active; active means well fitted inhibition curve with a large enough effect in the signal ratio, with a control signal flat, not every such curve was filed as active; inconclusive means small, poorly fitted or top-dose-only effect, or effect the other way, or a change in a side signal; the % refers to the signal ratio; further: potency means the concentration at half of the fitted maximal effect
#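 S3 HeLa stable clones carrying a lamin A-EGFP splicing minigene plus DsRed2 were seeded at 600 cells/well in Opti-MEM with 2% FBS, pin-dosed and incubated 48 h at 37°C. Acumen cytometry (488 nm) gave the GFP/RFP total-intensity ratio.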
# ALDH1A1 inh: qHTS Assay for Inhibitors of Aldehyde Dehydrogenase 1 (ALDH1A1); Aldehyde dehydrogenase 1A1 (Homo sapiens), P00352; Purified ALDH1A1, NADH fluorescence, propionaldehyde substrate; Potency, µM (titrated, usually from 75.3 µM), without a hit: top-dose activity, negative = inhibition, hits mostly inhibitors; 7.3% of 220,000 active; AID 1030, 2008;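 further: potency means the concentration at half of the fitted maximal effect; plate controls were no enzyme wells and a reference inhibitor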
# Target sequence (P00352 whole entry, looked up): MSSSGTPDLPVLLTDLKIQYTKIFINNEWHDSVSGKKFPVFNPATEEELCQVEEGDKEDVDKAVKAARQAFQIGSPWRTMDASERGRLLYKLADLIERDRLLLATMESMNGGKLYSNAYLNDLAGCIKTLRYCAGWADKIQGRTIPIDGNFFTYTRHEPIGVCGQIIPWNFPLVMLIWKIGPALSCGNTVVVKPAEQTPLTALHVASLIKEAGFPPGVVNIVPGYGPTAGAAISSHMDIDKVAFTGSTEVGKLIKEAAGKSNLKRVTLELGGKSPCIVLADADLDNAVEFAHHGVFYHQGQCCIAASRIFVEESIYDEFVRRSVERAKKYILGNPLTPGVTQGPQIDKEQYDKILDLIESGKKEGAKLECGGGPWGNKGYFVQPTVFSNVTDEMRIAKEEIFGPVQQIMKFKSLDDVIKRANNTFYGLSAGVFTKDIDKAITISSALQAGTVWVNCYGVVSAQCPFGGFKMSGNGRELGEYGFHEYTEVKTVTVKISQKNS
# IMPase cell inh: qHTS Assay for Identifying the Cell-Membrane Permeable IMPase Inhibitors; Inositol monophosphatase 1 (Rattus norvegicus), P97697; CHO-M1 cells, IP1 accumulation, HTRF TR-FRET ratio; inhibition (IP1 accumulation), % at 46.1 µM; 120,000 tested, under 10 active; active means well fitted curve in the direction sought with a large enough effect in the signal ratio, not every such curve was filed as active; inconclusive means small, poorly fitted or top-dose-only effect, or a change in a side signal; inactive means no such curve, though single readings can be large or run the other way; the % refers to the signal ratio;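 further: cells stimulated with carbachol in lithium chloride buffer; plate controls were DMSO basal wells for no effect and reference inhibitor wells for full effect; higher means more IMPase inhibition seen as more IP1 and lower FRET ratio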
# Target sequence (P97697 whole entry, looked up): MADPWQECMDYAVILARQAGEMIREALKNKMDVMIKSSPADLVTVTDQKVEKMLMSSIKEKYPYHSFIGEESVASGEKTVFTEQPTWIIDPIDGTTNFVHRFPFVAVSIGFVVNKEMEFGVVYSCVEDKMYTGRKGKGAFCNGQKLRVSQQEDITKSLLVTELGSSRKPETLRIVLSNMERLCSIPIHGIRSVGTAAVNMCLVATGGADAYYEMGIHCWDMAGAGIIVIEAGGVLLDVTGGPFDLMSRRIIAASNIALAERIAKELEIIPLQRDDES
#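 CHO-M1, 2000 cells/well, cultured 16–30 h; cpd up to 46 uM; carbachol (50 uM solution, stimulation buffer w/ 50 mM LiCl, pH 7.4), 30 min 37C; IP-One TR-FRET, 10 min RT; Ex 320/Em 665, 620; Hill-fit AC50.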
# HPGD inh: qHTS Assay for Inhibitors of HPGD (15-Hydroxyprostaglandin Dehydrogenase); 15-hydroxyprostaglandin dehydrogenase [NAD(+)] (Homo sapiens), P15428; Potency, µM, inactives show at the highest dose activity change, negative = inhibition, most hits filed as inhibitors; purified HPGD, NADH fluorescence kinetic, PGE2 substrate; 4.3% of 150,000 active; further: potency means the concentration at half of the fitted maximal effect
#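 NADH formation kinetics: reaction with 30 uM PGE2 and 1 mM NAD+ (final), 20 nM enzyme, Tris-HCl pH 8 with Tween 20, after 15 min compound preincubation at room temperature. Fluorescence change, last versus first of five reads.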
# The depositor's hits bear a star; ? = inconclusive; . = no result shown; [ ] = remark or other dose. Unless noted, the call rests on the fitted dose curve; in most records, active means well fitted inhibition curve with a large enough effect (not every such curve was filed as active); inconclusive means small, poorly fitted or top-dose-only effect, or another doubt; inactive means no such curve, though single readings can be large or run the other way. Unless noted, on the % scale 0 is the no-effect control and ±100 the full control effect.
SMILES,PNC inhibitor,KinaseGlo FLuc,Lamin A splicing,ALDH1A1 inh,IMPase cell inh,HPGD inh
COC(=O)c1sccc1NC(=O)CSc1ccccc1N,.,1.0%,?,-1.4%,.,.
COc1ccc(Br)cc1CNC(=O)CN1CCSc2ccccc21,.,.,-5.1%[46 µM],.,.,.
c1cncc(-c2nn3c(Cn4nnc5ccccc54)nnc3s2)c1,14.0,-5.8%,?,7.08µM*,-0.7,12.6µM*
O=C(N/N=C/C=C/c1ccco1)c1cnccn1,.,.,.,3.16µM*,.,.
O=C(OC1Cc2c(O)cc(O)cc2OC1c1cc(O)c(O)c(O)c1-c1c(C2Oc3cc(O)cc(O)c3CC2OC(=O)c2cc(O)c(O)c(O)c2)cc(O)c(O)c1O)c1cc(O)c(O)c(O)c1 (centres undefined),.,-2.5%,-5.0%,-0.6%,.,22.4µM*
Cc1ccc(C(=O)OC[C@H]2O[C@H](Cl)C[C@@H]2OC(=O)c2ccc(C)cc2)cc1,.,3.3%,.,3.0%,.,-3.6%
CC(C)c1nnc(NC(=O)CS(=O)(=O)Cc2ccccc2)s1,.,6.7%,.,7.94µM*,.,.
CCCCNC(=O)Cc1ccc(C)cc1,14.9,3.3%,-8.4%,2.1%,.,?
COc1cc(C2Nc3ccccc3-c3nnc(SCc4ccc(C)cc4)nc3O2)cc(OC)c1O (centres undefined),.,.,.,.,21.3,.
Cc1ccc(NC(=O)CSc2nnc(-c3n[nH]c4ccccc34)n2-c2ccccc2)c(C)c1,?,-0.1%,?,20µM*,-1.5,-12.2%
CC(C)(C)n1nnnc1C(c1ccc(Cl)cc1)N1CCCc2ccccc21 (centres undefined),-88.3*,7.3%,-14.1%,0.2%,6.3,-10.1%
CCn1c(SCC(=O)Nc2cc3oc4ccccc4c3cc2OC)nnc1-c1cccs1,30.7,-2.2%,-0.2%,12.6µM*,3.6,-4.2%
COc1cc(CNC(=O)CSCc2nc3cccnc3n2C2CCCCC2)cc(OC)c1OC,.,.,3.2%[46 µM],.,.,.
Nc1nc2c(c(=O)[nH]1)N(C=O)C(CNc1ccc(C(=O)NC(CCC(=O)O)C(=O)O)cc1)CN2 (centres undefined),.,-7.2%,.,0.1%,.,-12.8%
Cc1cc(C)c(S(=O)(=O)c2ccccc2C)c(OCC(C)(C)C)n1,?,-2.8%,15.5%,12.6µM*,12.6,-14.0%
c1ccc(-c2cn3c4c(sc3n2)CCCC4)cc1,?,11.2µM*,-12.4%,?,8.2,-28.6%
CN(C)S(=O)(=O)c1ccc(/C(O)=C2/C(=O)C(=O)N(Cc3cccnc3)C2c2ccncc2)cc1 (centres undefined),-8.7,-1.0%,4.5%,14.1µM*,7.2,-13.3%
COc1ccc(CCNC(=O)CC2SC(=NCc3ccccc3)NC2=O)cc1 (centres undefined),.,-1.9%,.,31.6µM*,.,.
CN(C(=O)COC(=O)CNC(=O)C12CC3CC(CC(C3)C1)C2)C1CCS(=O)(=O)C1 (centres undefined),-121.5*,-2.6%,0.6%,-8.3%,.,-10.0%
Cc1ccc(C2CC(c3cccs3)=NN2C(=O)CSC2=NN3CCCC(=O)N=C3S2)cc1 (centres undefined),-20.6,2.2%,?,28.2µM*,9.7,-27.1%
COc1ccc(CCNC(=O)c2ccc(Cl)c(S(=O)(=O)N(C)c3ccccc3)c2)cc1,-88.5*,1.5%,?,-0.4%,.,-15.3%
Cc1ccc(-n2c(Cc3noc4ccccc34)n[nH]c2=S)cc1,.,5.4%,.,14.1µM*,.,.
CCCCCC1CC(CC(C)C(=O)Nc2nncs2)C(=O)O1 (centres undefined),12.3,-1.1%,0.9%,8.6%,5.0,-9.8%
Cc1noc(C)c1CSc1ccccc1C(=O)Nc1nccs1,-16.8,7.2%,?,18.9µM*,-5.7,-12.4%
CCC(C(=O)OCC(=O)Nc1cc(C)ccc1OC)c1ccccc1 (centres undefined),.,-0.6%,-9.3%[46 µM],-5.1%,.,.
SMILES,PNC inhibitor,KinaseGlo FLuc,Lamin A splicing,ALDH1A1 inh,IMPase cell inh,HPGD inh
Cc1cc(C)c2[nH]c(=O)c(CN(CC3CCCO3)C(=S)NCc3ccco3)cc2c1 (centres undefined),-81.6*,-3.4%,-16.0%,?,.,-19.1%
Nc1ccc(N=Nc2ccc(-c3ccc(O)cc3)cc2)c2ccc(S(=O)(=O)O)cc12,.,-12.2%[7.66 µM],.,0.6%[13.5 µM],.,-7.3%
Nc1cc(N2CCCCC2)c([N+](=O)[O-])cc1Cl,63.0,0.7%,-1.0%,3.55µM*,.,-23.1%
O=C1CC(c2ccccc2)c2c(n3ncnc3[nH]c2=O)N1 (centres undefined),.,.,12.4%[46 µM],.,.,.
Cc1cccc(CNc2cc(-c3cccc(C#N)c3)ncn2)c1,.,-1.3%,15.7%,-6.7%,.,?
O=C(/C=C/c1cccc([N+](=O)[O-])c1)N1CCN(c2ccccc2F)CC1,14.3,-3.1%,13.7%,-7.0%,.,-2.2%
Cc1cnc(CNc2ccnc(-c3ccccc3C(F)(F)F)n2)cn1,.,.,1.3%,?,.,.
COC(=O)c1ccc2c(=O)n(Cc3ccco3)c(SCC(=O)Nc3ccc(C)c(Cl)c3)nc2c1,-3.9,-0.2%,14.9%,?,?,-1.7%
COc1cc(OC)c2c(=O)c(-c3ccccc3)c(C)oc2c1OC,.,-0.2%,-5.0%,14.1µM*,.,-1.3%
C=CCn1c(-c2ccc(S(=O)(=O)N3CCOCC3)cc2)csc1=Nc1ccccc1,45.7,-2.2%,14.8%[0.0737 µM],?,1.3,-17.7%
CCOC(=O)c1c(NC(=O)CSc2nnnn2-c2ccc(OC)cc2)sc(C)c1C,-6.1,-2.2%,4.5%,1µM*,-2.4,2.82µM*
N[C@@H](Cc1cccnn1)C(=O)O,.,0.3%[7.66 µM],.,2.2%[13.5 µM],.,-0.7%
CCCn1cc(S(=O)(=O)c2ccc(OC)cc2)c(=O)c2cc(F)c(N3CCCCCC3)cc21,.,.,6.2%[46 µM],.,.,.
O=C(CSc1nnc(SCC(=O)NCc2ccc3c(c2)OCO3)s1)NCc1ccc2c(c1)OCO2,?,-2.2%,-4.0%,13.0%,-5.8,-3.6%
Cc1ccc(N(CC(=O)NCCSCc2ccco2)S(C)(=O)=O)cc1,23.7,2.3%,-0.6%,8.91µM*,4.8,-8.7%
Cc1ccc(N2C(=O)NC(NS(=O)(=O)c3ccc(Cl)cc3)(C(F)(F)F)C2=O)cc1C (centres undefined),.,.,.,.,11.2,.
COc1ccc(C2C(C#N)=C(N)OC3=C2C(=O)CC(C)(C)C3)cc1 (centres undefined),.,0.9%,7.5%[46 µM],4.47µM*,.,.
COC(=O)c1cc(NC(=O)C2CC(=O)NC(=NCc3ccc(OC)cc3)S2)cc(C(=O)OC)c1 (centres undefined),.,2.3%,?,4.8%,.,.
CCCOC(=O)c1c(NC(=O)C2c3ccccc3Oc3ccccc32)sc2c1CCC(C)C2 (centres undefined),.,.,.,.,3.8,.
Cc1ccc(-c2nc(N)s[n+]2-c2ccccc2)cc1,34.9,?,-11.4%,7.08µM*,.,2.24µM*
CCC(=O)CCC(=O)c1ccc2ccccc2c1,?,-0.2%,7.5%,?,.,-26.1%
COc1ccc(O[C@H]2C=C[C@@H](c3ccccc3)O[C@@H]2COC(=O)CC/C(C)=N/OC[C@@H](O)COCc2ccco2)cc1,-2.5,1.9%,?,10µM*,.,-16.9%

# Screening results (PubChem)
